Laboratory results published in PubChem BioAssay (NCATS).
Inconclusive results are not listed. Values without a mark were called inactive. Activity calls are given as the source filed them. The call rests on the fitted dose curve; tested in HEK293 reporter line.

Test: qHTS for Inhibitors of the Functional Ribonucleoprotein Complex (vRNP) of Lassa (LASV) Arenavirus: LASV Primary Screen - GLuc reporter signal (AID 1347082); further: nearly all actives have a fitted effect of over 60% in size
Conditions: LASV minigenome vRNP, Gaussia luciferase reporter; series mostly up to 57.5 µM; activity change, negative = inhibition: at the top concentration
On the % scale 0 is the no-effect control and ±100 the full control effect; potency means the concentration at half of the fitted maximal effect.

Structure (SMILES)	activity change, negative = inhibition	Potency
O=c1[nH]c(=O)n([C@H]2CCCO2)cc1F	-1.98%	–
O=C(O)c1c(O)c(-c2ccccc2)nc2ccccc12	12.4%	–
O=C(O)c1ccc(S(=O)(=O)N(Cl)Cl)cc1	-6.19%	–
CC(=O)N[C@@H](CCC(=O)O)C(=O)O	0.913%	–
CN[C@@H]1[C@@H](O)[C@@H](O[C@@H]2[C@H](O)[C@H](O[C@H]3OC(CN)=CC[C@H]3N)[C@@H](N)C[C@H]2N)OCC1(C)O (stereo partly drawn)	8.51%	–
Cc1ccccc1OCC(O)CO (stereo not drawn)	6.8%	–
CC=CC1=C(C(=O)O)N2C(=O)[C@H](NC(=O)[C@H](N)c3ccc(O)cc3)[C@@H]2SC1	2.26%	–
C[C@@H]1O[C@@H](O[C@H]2CC[C@@]3(C)[C@H](CC[C@@H]4[C@H]3C[C@@H](O)[C@]3(C)[C@@H](C5=CC(=O)OC5)CC[C@]43O)C2)C[C@H](O)[C@@H]1O[C@H]1C[C@H](O)[C@H](O[C@H]2C[C@H](O)[C@@H](O)[C@@H](C)O2)[C@H](C)O1 (stereo in doubt)	–	559 nM (active)
NC(N)=NC(=O)Cc1c(Cl)cccc1Cl	–	inactive
Cc1cc(O)cc(C)c1Cl	-5.55%	–
Cc1c(C(C)C)c(=O)n(-c2ccccc2)n1C	1.87%	–
O=C(O)CCc1nc2ccccc2[nH]1	1.99%	–
CC(=O)N(CC(O)CO)c1c(I)c(C(=O)NCCO)c(I)c(C(=O)NCC(O)CO)c1I (stereo not drawn)	-4.79%	–
C1COC(NC(C2CC2)C2CC2)=N1	–	inactive
CCOC(=O)C1=C[C@@H](OC(CC)CC)[C@H](NC(C)=O)[C@@H](N)C1	12.8%	–
CC(=O)OCC(=O)[C@H]1CC[C@H]2[C@@H]3CCC4=CC(=O)CC[C@]4(C)[C@H]3CC[C@]12C	3.06%	–
CC(=O)Nc1c(I)c(NC(C)=O)c(I)c(C(=O)O)c1I	4.53%	–
NC(=O)c1ccc([N+](=O)[O-])cc1Cl	-0.352%	–
CC(=O)[C@@]1(O)CC[C@H]2[C@@H]3C[C@H](C)C4=CC(=O)C=C[C@]4(C)[C@@]3(F)[C@@H](O)C[C@@]21C	0.826%	–
CCCCCC(C)N (stereo not drawn)	-18.9%	–

Structure (SMILES)	activity change, negative = inhibition	Potency
CCOc1ccccc1OCC1CNCCO1 (stereo not drawn)	-0.427%	–
CC(C)CCOC(=O)c1ccc(N(C)C)cc1	8.79%	–
CN(C)[C@@H]1C(=O)C(C(N)=O)=C(O)[C@@]2(O)C(=O)C3=C(O)c4c(O)cccc4C[C@H]3C[C@@H]12	-8.92%	–
C=CCc1ccc(O)c(OC)c1	2.26%	–
NCC(=O)CCC(=O)O	0.164%	–
CCCCCCCCCCOc1cc2c(=O)c(C(=O)OCC)c[nH]c2cc1OCC	-8.32% [at 5.82 µM]	–
NS(=O)(=O)c1ccc(C(=O)O)cc1	-3.1%	–
O=C(O)Cc1cccc2ccccc12	–	inactive
O=C(O)[C@@H]1[C@H]2C[C@H]3c4[nH]c5ccccc5c4CCN3C[C@@H]2CC[C@@H]1O	6.16%	–
CC[C@]12CCCN3CCc4c(n(c5ccccc45)[C@@](O)(C(=O)OC)C1)[C@@H]32	–	inactive
CCCCCCCCCCCCCCCC(=O)O	-1.37%	–
O=C(O)Cc1cn(-c2ccccc2)nc1-c1ccc(Cl)cc1	4.79%	–
COC(=O)C1=C(C)NC(C)=C(C(=O)OCC(C)=O)C1c1ccccc1[N+](=O)[O-] (stereo not drawn)	-25.1%	–
CO/N=C(/C(=O)N[C@@H]1C(=O)N2C(C(=O)[O-])=C(C[n+]3ccn4ncccc43)CS[C@H]12)c1nsc(N)n1	0.203%	–
O=C1CC[C@H](C(=O)N2CCCCC2)N1	-2.6%	–
NC/C=C/C(=O)O	–	inactive
O=C(O)c1cc(O)c(O)c(O)c1	1.63%	–
CCOc1cc(CC(=O)N[C@@H](CC(C)C)c2ccccc2N2CCCCC2)ccc1C(=O)O	-0.345%	–
Nc1ccc(C(=O)OCC(O)CO)cc1 (stereo not drawn)	2.06%	–

Test: qHTS for Inhibitors of the Functional Ribonucleoprotein Complex (vRNP) of Lassa (LASV) Arenavirus: Viability assay - alamar blue signal for LASV Primary Screen (AID 1347083); further: nearly all actives have a fitted effect of over 80% in size
Conditions: cell viability, alamar blue fluorescence (LASV minigenome counter-screen); series mostly up to 57.5 µM; activity change, negative = reduced viability: at the top concentration

Structure (SMILES)	activity change, negative = reduced viability	Potency
O=c1[nH]c(=O)n([C@H]2CCCO2)cc1F	-6.76%	–
O=C(O)c1c(O)c(-c2ccccc2)nc2ccccc12	29%	–
O=C(O)c1ccc(S(=O)(=O)N(Cl)Cl)cc1	6.12%	–
CC(=O)N[C@@H](CCC(=O)O)C(=O)O	3.34%	–
CN[C@@H]1[C@@H](O)[C@@H](O[C@@H]2[C@H](O)[C@H](O[C@H]3OC(CN)=CC[C@H]3N)[C@@H](N)C[C@H]2N)OCC1(C)O (stereo partly drawn)	13%	–
Cc1ccccc1OCC(O)CO (stereo not drawn)	0.37%	–
CC=CC1=C(C(=O)O)N2C(=O)[C@H](NC(=O)[C@H](N)c3ccc(O)cc3)[C@@H]2SC1	-0.436%	–
C[C@@H]1O[C@@H](O[C@H]2CC[C@@]3(C)[C@H](CC[C@@H]4[C@H]3C[C@@H](O)[C@]3(C)[C@@H](C5=CC(=O)OC5)CC[C@]43O)C2)C[C@H](O)[C@@H]1O[C@H]1C[C@H](O)[C@H](O[C@H]2C[C@H](O)[C@@H](O)[C@@H](C)O2)[C@H](C)O1 (stereo in doubt)	–	352 nM (active)
NC(N)=NC(=O)Cc1c(Cl)cccc1Cl	–	inactive
Cc1cc(O)cc(C)c1Cl	-0.399%	–
Cc1c(C(C)C)c(=O)n(-c2ccccc2)n1C	5.45%	–
O=C(O)CCc1nc2ccccc2[nH]1	25.4%	–
CC(=O)N(CC(O)CO)c1c(I)c(C(=O)NCCO)c(I)c(C(=O)NCC(O)CO)c1I (stereo not drawn)	-3.42%	–
C1COC(NC(C2CC2)C2CC2)=N1	–	inactive
CCOC(=O)C1=C[C@@H](OC(CC)CC)[C@H](NC(C)=O)[C@@H](N)C1	7.77%	–
CC(=O)OCC(=O)[C@H]1CC[C@H]2[C@@H]3CCC4=CC(=O)CC[C@]4(C)[C@H]3CC[C@]12C	3.33%	–
CC(=O)Nc1c(I)c(NC(C)=O)c(I)c(C(=O)O)c1I	6.62%	–
NC(=O)c1ccc([N+](=O)[O-])cc1Cl	-3.08%	–
CC(=O)[C@@]1(O)CC[C@H]2[C@@H]3C[C@H](C)C4=CC(=O)C=C[C@]4(C)[C@@]3(F)[C@@H](O)C[C@@]21C	-3.79%	–
CCCCCC(C)N (stereo not drawn)	-1.58%	–

Structure (SMILES)	activity change, negative = reduced viability	Potency
CCOc1ccccc1OCC1CNCCO1 (stereo not drawn)	0.0694%	–
CC(C)CCOC(=O)c1ccc(N(C)C)cc1	2.55%	–
CN(C)[C@@H]1C(=O)C(C(N)=O)=C(O)[C@@]2(O)C(=O)C3=C(O)c4c(O)cccc4C[C@H]3C[C@@H]12	-2.73%	–
C=CCc1ccc(O)c(OC)c1	4.04%	–
NCC(=O)CCC(=O)O	7.02%	–
CCCCCCCCCCOc1cc2c(=O)c(C(=O)OCC)c[nH]c2cc1OCC	1.68% [at 5.82 µM]	–
NS(=O)(=O)c1ccc(C(=O)O)cc1	10.7%	–
O=C(O)Cc1cccc2ccccc12	–	inactive
O=C(O)[C@@H]1[C@H]2C[C@H]3c4[nH]c5ccccc5c4CCN3C[C@@H]2CC[C@@H]1O	2.65%	–
CC[C@]12CCCN3CCc4c(n(c5ccccc45)[C@@](O)(C(=O)OC)C1)[C@@H]32	–	inactive
CCCCCCCCCCCCCCCC(=O)O	3.21%	–
O=C(O)Cc1cn(-c2ccccc2)nc1-c1ccc(Cl)cc1	8.51%	–
COC(=O)C1=C(C)NC(C)=C(C(=O)OCC(C)=O)C1c1ccccc1[N+](=O)[O-] (stereo not drawn)	-31.2%	–
CO/N=C(/C(=O)N[C@@H]1C(=O)N2C(C(=O)[O-])=C(C[n+]3ccn4ncccc43)CS[C@H]12)c1nsc(N)n1	-7.75%	–
O=C1CC[C@H](C(=O)N2CCCCC2)N1	3.36%	–
NC/C=C/C(=O)O	–	inactive
O=C(O)c1cc(O)c(O)c(O)c1	-26.7%	–
CCOc1cc(CC(=O)N[C@@H](CC(C)C)c2ccccc2N2CCCCC2)ccc1C(=O)O	0.163%	–
Nc1ccc(C(=O)OCC(O)CO)cc1 (stereo not drawn)	-0.301%	–
